# Hit rate of the full screen: of about 48,000 compounds, about 13,000 (27%) showed an effect of 50% or more. The list shows a part of the results.
# Tested on: Wolbachia pipientis
# Assay: Anti-Wolbachia Cell-Based Screen
# Format: functional
# Parameters: scale not given: in the data most compounds retested in dose-response had high values
# Conditions: 5 µM
row,SMILES,Percent Effect [%]
1,COCc1ccc(CNC(=O)C2=NN(c3ccccc3)C(=O)CN2)cc1,-5.383
2,Cn1c(=O)ccn(CC(=O)N2CCCC(n3cccn3)C2)c1=O (configuration not stated),-17.99
3,COc1ccc(OC2CCN(C(=O)c3cnc(C)s3)CC2)cc1,-7.331
4,Cc1ccc(S(=O)(=O)N2CCC(S(C)(=O)=O)CC2)cc1C,132.3
5,Cc1cnc(C(=O)N2CCNCC2C(=O)NCc2ccncc2)cn1 (configuration not stated),-22.4
6,O=C(c1cc[nH]n1)N1CCOCC2(C1)CN(c1ccccc1)C(=O)CO2 (configuration not stated),99
7,COCCNC(=O)C(C)n1nc(-c2ccc(C)o2)cc(N)c1=O (configuration not stated),104.7
8,CC(Cc1cnccn1)NC(=O)COc1ccc(F)cc1F (configuration not stated),0.5787
9,CN(Cc1ccco1)C1CCC12CCN(C(=O)c1ccnnc1)CC2.O=C(O)C(F)(F)F (configuration not stated),-20.01
10,Cc1cc(C)nc(C2CCCN2C(=O)c2coc(C)n2)n1 (configuration not stated),95.19
11,Cc1cc(NCc2ccc(N3CCNC(=O)C3)cc2)nc(C)n1,3.077
12,CC(C)N1CCC(CC(=O)NC(C(=O)O)c2cccc(F)c2)CC1 (configuration not stated),-7.789
13,COc1cccc(CN2CCCC3(CCN(C(CO)CO)C3)C2)c1 (configuration not stated),-0.6359
14,COc1cccc(COCC(=O)N2CCCC2Cn2cccn2)c1 (configuration not stated),116
15,OCCN1CCc2[nH]nc(C(c3ccccc3)c3ccccc3)c2C1,13.32
16,O=C(c1ccc[nH]1)N1CCC(c2nccn2Cc2ccncc2)CC1,-7.637
17,CC(=O)N(Cc1noc(C)n1)C1CCN(Cc2ccc(C#N)cc2)C1 (configuration not stated),102.5
18,CC(Cc1ccco1)NC(=O)CCn1cccn1 (configuration not stated),-2.22
19,CCN1CCN(C(=O)c2cnc3c(cnn3C3CCCC3)c2)CC1,83.11
20,CC(C)Cc1noc(CN2CCCC(Cn3cncn3)C2)n1 (configuration not stated),3.537
21,O=C1O[C@@H]2CN(c3ccncc3)C[C@@H]2N1CCCc1ccc(F)cc1,-4.206
22,CCc1noc(C(C)N(C)CC(=O)Nc2ccc(C)cc2)n1 (configuration not stated),3.049

row,SMILES,Percent Effect [%]
1,COc1ccccc1C(=O)Nc1c(F)c(C(=O)NC2CCCC2)nn1C,102.6
2,CN(C)C(=O)CO[C@@H]1CC[C@H]2[C@H]1OCCN2c1ncccn1.O=C(O)C(F)(F)F,-13.26
3,CCC1CC(=O)NCc2nc3sc(C)cn3c21 (configuration not stated),11.81
4,CCCN(CC)C(=O)c1nc2c(n1C)CCN(Cc1ccccc1)C2,-8.908
5,CNC(=O)c1ccc(CNC(=O)c2cc(C(C)C)n(C)n2)cc1,-0.9811
6,COc1ccccc1N1CCN(C(=O)CCCS(N)(=O)=O)C(C)C1 (configuration not stated),-9.849
7,COc1ccc(CNC(=O)N2CCC(Cc3cnn(C)c3)C2)cc1C (configuration not stated),-1.04
8,Cc1ccc(-c2cc(C(F)(F)F)nc(N3CCOCC3)n2)s1,100.5
9,COc1ccc(Cc2ncc3c(n2)CN(C(=O)CN(C)C)C3)cc1,-15.7
10,CC(C)Oc1ccc(C(=O)NCc2ccnc(N3CCCC3)c2)cn1,1.854
11,Cc1csc2nc3n(c(=O)c12)CCN(C(=O)c1ccncc1)CC3,0.2415
12,O=C1NCCN(C(=O)CN2CCOC2=O)C1c1cccc(F)c1 (configuration not stated),1.4
13,CC(C)NC(=O)N1CCC2(CC(C(=O)NCc3cccnc3)=NO2)C1 (configuration not stated),-3.064
14,COc1ccc(CCNC(=O)C2CC2)c(Cl)c1,-15.6
15,Cc1nnc2n1CCN(Cc1csc(Cc3ccccc3)n1)C2,-6.731
16,CNC(=O)[C@H]1C[C@@H]2CN(S(=O)(=O)c3ccc(C)c(F)c3)C[C@@H]2N1C.O=C(O)C(F)(F)F,-6.907
17,Cc1cnn(C2CCCN(C(=O)c3cn(-c4ccccc4)nn3)C2)c1 (configuration not stated),117.4
18,Cc1ccc(CN(C)Cc2nc3c(cnn3C)c(=O)[nH]2)c(C)c1,10.63
19,CCn1ncc(CNC(=O)c2cn(CCC3CCCCN3)nn2)c1C (configuration not stated),3.216
20,Cn1c(-c2ccccc2Cl)nc2cc(C(=O)NCCS(C)(=O)=O)cnc21,0.8241
21,CCOc1ccccc1-n1c(CNC)n[nH]c1=O,-1.505
22,COc1ccnc(N2CCN(C(=O)Cc3csc(C)n3)CC2)n1,124.6

row,SMILES,Percent Effect [%]
1,O=C(N[C@@H]1CN(Cc2ccc(F)cc2)C[C@H]1O)c1cscn1,113.4
2,COc1ccc(NC(=O)Cn2ccc3c(=O)n(C)ccc32)cc1OC,174.8
3,COCC(=O)N1CCC(=O)N(C2CCCC2)Cc2ccccc21,125.1
4,CCOCc1ncn2c1CN(S(=O)(=O)c1ccc(OC)cc1)CC2,3.877
5,Cc1ccc(CNC2CCN(CCc3ccncc3)CC2)cc1C,2.941
6,Cc1ccc(CC(=O)N2Cc3nccn3CC(Cn3cccn3)C2)cc1 (configuration not stated),-9.367
7,CCN(CCNC(=O)C1CCCN(C(C)=O)C1)c1ccccc1C (configuration not stated),2.266
8,CCOc1cccc2c1OCC(=O)N(c1ccc3c(c1)OCCO3)C2,123.7
9,O=C(CCNc1ncccn1)NCc1cccc(OC(F)F)c1,-10.33
10,O=C1CN(C(=O)C2CCOC2)CCN1Cc1ccc(Cl)cc1 (configuration not stated),-11.12
11,O=C(C[S+]([O-])Cc1csc(C2CCCC2)n1)Nc1ccccc1 (configuration not stated),0.09199
12,Cc1ccoc1C(=O)N1CCc2ncnc(-c3cnn(C)c3)c2CC1,95.42
13,CCC1CN(CC(=O)NCCOC)CCO1 (configuration not stated),-3.161
14,CN1[C@@H](CCC(=O)NCc2ccc(F)cc2)CNC(=O)[C@H]2NCC[C@H]21,3.15
15,NC(=O)N1CCCC1COC(=O)c1cc(F)ccc1F (configuration not stated),-4.772
16,CN(C)CCN1CC(C(=O)NCc2cn3cccnc3n2)CC1=O (configuration not stated),-11.69
17,Cc1cn2nc(N3CCCCC3Cn3cccn3)sc2n1 (configuration not stated),120.6
18,CCOc1ccc(Cl)c(C(=O)N2CCN(c3ncccn3)CC2)n1,79.36
19,N#Cc1cccnc1NC1CCN(c2ccccc2OC(F)F)C1=O (configuration not stated),-11.66
20,CCc1cnc(N2C[C@@H](NC(=O)c3cscn3)[C@H]3COC[C@H]32)nc1.O=C(O)C(F)(F)F,-6.299
21,CC(NC(=O)Nc1ccc(OC2CCCC2)cc1)c1nc[nH]n1 (configuration not stated),4.793
22,COCCN(Cc1cccnc1)c1nc(C)nc2oc(C)nc12,1.02

row,SMILES,Percent Effect [%]
1,Cn1cccc1C(=O)N1CCC2(CC1)CCN2S(C)(=O)=O,-0.7561
2,NC(=O)NC1CCN(Cc2ccc3c(c2)CCC3)CC1,-13.21
3,Cc1cccc(C)c1OCC(=O)Nc1cccn(C)c1=O,-11.46
4,Cc1occc1C(=O)N1CCn2c(Cn3cncn3)cnc2C1C (configuration not stated),120.5
5,O=C1CC[C@@H]2[C@@H](CCN2C(=O)C2CCOCC2)N1CC1CC1,-4.769
6,Cc1noc(C[C@@H]2COC[C@H]3CN(C(=O)C4=CCCC4)C[C@@H]23)n1,-8.987
7,CCc1ccc(C(=O)N(c2cccnc2)C(C)C)cc1S(C)(=O)=O,-4.905
8,Cc1ccc(CSc2nc(N)cc(NCC(=O)N3CCNCC3)n2)cc1,0.4693
9,Cc1nc(C)n(C2CCCN(C(=O)c3cc(C(N)=O)cs3)C2)n1 (configuration not stated),0.8263
10,CC(C)NC(=O)c1cc2c(nc1N(C)C)CCN(S(=O)(=O)C1CC1)CC2,-5.433
11,Cc1nc(CCNC(=O)NCc2ccc(N(C)C)nc2)cs1,2.776
12,CN1CCN(Cc2cccc(NCc3ncc[nH]3)c2)CC1,-6.689
13,Cc1cc(C(=O)N2CCCC(N3CCCCCC3)C2)nn1C(C)(C)C (configuration not stated),-14.1
14,Cc1cnn(C2CN(Cc3nc(-c4cccnc4)no3)C2)c1,94.26
15,COC(=O)[C@@H]1C[C@H](NC(=O)Cn2c(=O)cc(C)c3ccccc32)CN1C,0.9939
16,CC(C)Cc1ncc2c(n1)CN(C(=O)c1ccc(CN3CCCC3)o1)C2,8.376
17,O=C(CSc1nncs1)N1CCN(Cc2ccc(Cl)cc2)CC1,-10.59
18,CCCc1nc(CN2CCCC2Cn2cncn2)no1 (configuration not stated),115.4
19,CN(Cc1n[nH]c(=O)n1Cc1cccs1)S(C)(=O)=O,2.826
20,CC1CCCN(CCNC(=O)c2ccn(-c3cccc(F)c3)n2)C1 (configuration not stated),71.46
21,CCCOCC(=O)NS(=O)(=O)c1ccc2c(c1)OCCCO2,-2.018
22,Cn1c(C2CCCCN2C(=O)CN2CCCC2=O)nc2ccccc21 (configuration not stated),3.336

row,SMILES,Percent Effect [%]
1,COCc1nc(C(=O)N2CCCC(n3ccnc3)C2)cs1 (configuration not stated),102.7
2,CN1CCC(Oc2ccc(-n3ccnc3-c3nccn3C)cc2)CC1,110.4
3,CC(Oc1cccc(Cl)c1)C(=O)Nc1cnn(CCN(C)C)c1 (configuration not stated),-6.613
4,COC(=O)c1ccccc1NC(=O)c1c(C)cn(C)c1CC(=O)O,101.4
5,CCn1cc(CN2CCCN(C(=O)c3cc(C)no3)CC2)cn1,149.7
6,CNc1nccc(C2CCCCN2Cc2cnn3cccnc23)n1 (configuration not stated),117.1
7,COCc1cnc2n1CCN(C(=O)c1cc3ccccc3o1)C2C (configuration not stated),-14.51
8,O=C(CN1CCN(c2ccccc2F)CC1)Nc1ccc(Cl)cn1,4.247
9,COc1c(Cl)cc(C(=O)NCCNc2ncccn2)cc1Cl,11.68
10,O=C(O)C(F)(F)F.O=S(=O)(N[C@@H]1CCO[C@]2(CCN(CC3CCOCC3)C2)C1)C1CC1,-3.129
11,Cn1cc(CN2C[C@H]3CCC[C@@H](CNc4nccn4C)[C@H]3C2)cn1.O=C(O)C(F)(F)F,-10.56
12,CCc1nc(CN(C)C2CCN(CCn3cccn3)C2)no1 (configuration not stated),113.6
13,O=C(NC1CCCc2nc(N3CCCCC3)ncc21)C1CCCC1 (configuration not stated),90.75
14,NC(=O)c1cccc(OCC(=O)N2CCCC(n3cccn3)C2)c1 (configuration not stated),-3.677
15,CN(C)S(=O)(=O)N1C[C@H]2CCC[C@@]2(COCC2CC2)C1,-7.001
16,CSc1cccc(CC(=O)N[C@@H]2CCNC[C@H]2O)c1,-1.267
17,COC(=O)Nc1ccc(CNc2cncc(-n3cccn3)n2)cc1,97.69
18,Cc1noc(CN2CCN(c3cncc(Cl)n3)CC2)n1,120
19,Cc1noc(CCNS(=O)(=O)N2CCCC2c2ccco2)n1 (configuration not stated),-8.363

# Source: ChEMBL document CHEMBL3988442, “University of Dundee, Small-Polar-MMV Screening Library” (2021)
